# A selection: hits, their analogues and other compounds. The true share with any hit is near 19%.
# Lassa entry inh = qHTS for Inhibitors of binding or entry into cells for Lassa Virus; Lassa virus pseudotype entry inhibition, cell reporter; hit rate 1.2% among 300,000; Potency, µM (doses to about 37.9 µM), for the others: at the highest dose activity change, negative = inhibition, usual class: inhibitors; AID 540256, 2011; calls by dose curve; tested in HEK293 cells; also: potency is read from the fitted curve at half-maximal effect; % is scaled to controls: 0 for no effect and ±100 for the full control effect; nearly all actives have a fitted effect of over 50% in size
# Shiga inhibitor = A qHTS for Small Molecule Inhibitors of Shiga Toxin | Vero cells, Shiga toxin protein synthesis inhibition reporter | inhibition, % at 38.7 µM | hit rate 9.2% among 290,000 | AID 2315, 2010; in the data active = inhibition mostly above about 28%, no sharp cut-off; inactive = mostly below about 43%; also: 0% is about no effect
# Pf growth 96h = Primary qHTS for delayed death inhibitors of the malarial parasite plastid, 96 hour incubation | hit rate 6.9% among 320,000 | AID 504834, 2011 | Potency, µM (highest dose often 28.7 µM), for inactives: at the highest dose activity change, negative = inhibition, hits mostly inhibitors | P. falciparum luciferase reporter growth, 96 h; also: potency is read from the fitted curve at half-maximal effect; % is scaled to controls: 0 for no effect and ±100 for the full control effect
#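 Luminescence readout: decreased luciferase signal marks inhibited growth of reporter-expressing P. falciparum in infected red cells (2% hematocrit, 0.05% parasitemia final), exposed to compound two generations (96 h, 37 C, 5% CO2).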
# Pf growth 48h = Primary qHTS for delayed death inhibitors of the malarial parasite plastid, 48 hour incubation. P. falciparum luciferase growth in erythrocytes, 48 h. Potency, µM (series often up to 28.7 µM), inactives show at the highest dose activity change, negative = inhibition, usual class: inhibitors. hit rate 5.9% among 310,000. AID 504832, 2011; also: potency is read from the fitted curve at half-maximal effect; % is scaled to controls: 0 for no effect and ±100 for the full control effect
#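 First compound was added to culture medium, then infected red cells at 0.1% parasitemia and 2% hematocrit (final). After incubation at 37 C under 5% CO2, luciferase detection reagent was dispensed and light output recorded.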
# Cycloheximide cs = Cycloheximide Counterscreen for Small Molecule Inhibitors of Shiga Toxin | AID 2314, 2010 | hit rate 12% among 300,000 | cell reporter, cycloheximide protein synthesis inhibition counterscreen | max response, %; in the data active = max response mostly above about 13%, no sharp cut-off; inactive = mostly below about 14%; also: read at 38.3 µM for the half of the compounds with a filed dose; 0% is about no effect
# Marburg entry inh = qHTS for inhibitors of binding or entry into cells for Marburg Virus. AID 540276, 2011. Marburg virus pseudotyped entry inhibition, cell reporter. Potency, µM (highest dose often 37.8 µM), for the others: at the highest dose activity change, negative = inhibition, usual class: inhibitors. hit rate 1.8% among 300,000; calls by dose curve; tested in HEK293 cells; also: potency is read from the fitted curve at half-maximal effect; % is scaled to controls: 0 for no effect and ±100 for the full control effect
# * = called active by the depositor; i = inactive; u = inconclusive; x = no result given; [ ] = dose if it differs, or a comment. Unless noted, calls follow the shape of the dose curve; as a rule, active = well fitted inhibition curve with a large enough effect; inconclusive = small, poorly fitted or top-dose-only effect, or another doubt; inactive = no such curve, though single readings can be large or run the other way.
SMILES,Lassa entry inh,Shiga inhibitor,Pf growth 96h,Pf growth 48h,Cycloheximide cs,Marburg entry inh
Cc1csc(NC(=O)CSc2nc3[nH]ncc3c(=O)[nH]2)n1,-4.8%,-4.5,u,18.0%,-3.1,10.7%
OC1CCCCC1Sc1nc2ccccc2s1 (stereo not given),13.0%,104.1*,u,114.8%,42.2*,-1.4%
COc1cccc2cc(-c3nc4ccccc4[nH]3)c(=O)oc12,u,x,24.3%,109.1%,32.0*,u
Cc1ccc2c(c1)c1ccc3c(c1n2C)C(=O)C=CC3=O,x,20.1,u,u,7.9,x
CC(=O)c1ccc(NC(=O)N2CCN(c3cccc(Cl)c3)CC2)cc1,20.1%,39.4,u,4.65µM*,4.7,u
CC(OC(=O)c1ccc(NC(=O)CC#N)cc1)C(=O)NC(c1ccccc1)c1ccccc1 (stereo not given),-17.5%,x,x,x,x,u
O=C(c1ccccc1)c1c[nH]c2ccccc12,16.3%[46.1 µM],63.6*,-30.0%,u,34.7*,u
O=C(Nc1ccc(Cl)cc1)N1CC1,0.0%[46.1 µM],x,x,x,x,u
CC(C)N1C(=O)/C(=C\c2nc3ccccc3c(=O)n2-c2ccccc2)c2ccccc21,u,-6.1,-14.4%,u,-4.2,u
CC(C)(C)n1ncc2c(=O)n(CC(=O)Nc3ccccc3)cnc21,-5.2%,16.8,3.8%,1.5%,11.5,-1.9%
CCOc1ccc(N/C(C)=C\C(=O)c2ccc3c(c2)OCCO3)cc1,0.1%,85.7*,21.8%,u,50.1*,u
COc1ccc(OCC(=O)N2CCN(Cc3nc4cc([N+](=O)[O-])ccc4n3C)CC2)cc1,-14.2%,-13.5,u,-9.3%,2.3,-2.0%
O=C(COc1cccc2ccccc12)NNC(=O)CSCCO,-4.4%,-1.8,-11.8%,5.0%,-2.7,-24.4%
CCCC12CN3CC(CCC)(CN(C1)C3c1ccccn1)C2=O (stereo not given),4.2%,-3.9,x,9.28µM*,-1.6,3.8%
Cc1ccc2nc(NC(=O)CN(C)S(=O)(=O)c3cccc4nsnc34)sc2c1,-33.6%,6.9,u,10.4%,7.7,u
COc1ccc(/C=C(/C(=O)c2ccc(Cl)cc2Cl)n2cncn2)cc1,10.9%,-16.3,0.0%,-3.0%,-2.2,-2.4%
Cc1ccc(C(=O)NCCC(=O)N2CCOCC2)cc1,x,85.4*,11.5%,183.9%,50.1*,x
Cc1cccc(C(=O)CC(=O)c2cc(Cl)ccc2O)c1,u,49.9*,x,x,27.4*,-82.3%
CCOc1ccc(C(=O)COC(=O)C2COc3ccccc3O2)cc1 (stereo not given),u,x,12.6%,5.6%,x,9.9%
Nc1nc(C(F)(F)F)c(Br)c(=O)n1N,17.2%,-2.5,18.3%,-18.3%,-2.9,13.1%[46.1 µM]
CC(C)(C)NCC(O)c1cc(O)cc(O)c1 (stereo not given),2.4%,0.6,-0.6%,-5.4%,0.4,u
Cc1ccc(N(Cc2cc3cc(C)ccc3[nH]c2=O)S(=O)(=O)c2ccccc2)cc1,-18.1%,-10.5,-8.3%,u,-2.0,u
O=C(CNCc1ccccc1Cl)Nc1ccccc1N1CCCCC1,20.0%[46.1 µM],2.0,11.4%,u,-0.9,u
O=C(CCc1nnc(-c2ccsc2)o1)N1CCCCC1CCn1ccnc1 (stereo not given),22.5%[46.1 µM],20.8,i,32.5%,5.9,18.7%[46.1 µM]
O=C1C(=O)c2cccc3cccc1c23,-29.7%,-3.3,6.57µM*,10.4µM*,-1.2,3.8%
SMILES,Lassa entry inh,Shiga inhibitor,Pf growth 96h,Pf growth 48h,Cycloheximide cs,Marburg entry inh
COc1ccc(NC(=O)COC(=O)C(NC(=O)c2ccc(C)cc2)C(C)C)cn1 (stereo not given),2.6%,x,x,x,x,-2.4%
Cc1nc2ccc3nc(NC(=O)c4ccc5c(c4)OCCO5)sc3c2s1,u,-12.7,x,77.9%,12.2*,14.5%
COC(CNC(=O)CCc1c(C)nc2c(c(C)nn2-c2ccc(C)cc2)c1C)OC,x,-6.6,13.0%,2.62µM*,-2.2,x
O=C(C1=C(O)C(=O)N(CCN2CCOCC2)C1c1ccc(F)cc1)c1cccs1 (stereo not given),x,-0.9,-5.2%,196.2%,-1.2,x
Cc1ccc2c(c1)c(/C=C/c1cc[n+](C)cc1)c(C)n2C,x,-8.8,0.465µM*,0.928µM*,-0.3,x
O=C(CCC(=O)Nc1cccc([N+](=O)[O-])c1)NCc1ccccc1,x,15.0,24.6%,22.8%,-2.9,x
Cc1cc(C)cc(Nc2nc3ccc(C)cc3n3cnnc23)c1,u,-4.0,1.6%,18.1%,-2.7,u
O=C1NCCN/C1=C\C(=O)c1ccc(Br)cc1,x,64.5*,345.7%,201.3%,44.9*,x
CC(Cc1ccccc1Sc1ccc(O)cc1)N(C)C (stereo not given),2.2%,-10.6,x,13.1µM*,-1.2,u
CCOC(=O)C(C)c1c(C(=O)c2ccc(C)nc2)c2ccccc2n1C (stereo not given),x,-8.5,4.65µM*,3.7µM*,6.7,x
COc1cccc(-c2nnc(-c3ccc(C(F)(F)F)cc3)o2)c1,16.4%,49.2*,219.6%,246.1%,27.3*,9.5%
Nc1ccc(C(=O)Nc2ccc(OC(F)(F)C(F)F)c(NC(=O)c3ccc(N)cc3)c2)cc1,-14.3%,16.5,u,-28.8%,17.5*,-0.5%
COc1ccccc1N1CCN(CC(=O)c2c(N)n(C)c(=O)n(C)c2=O)CC1,7.2%,-9.0,29.9%,10.3%,-0.8,-3.2%[14.2 µM]
Cc1cc2oc(=O)c3c(c2cc1OC(=O)c1ccco1)CCCC3,-22.7%,-15.2,41.8%,23.3%,-1.8,u
Cc1cc(OCC(=O)Nc2ccc(S(=O)(=O)N3CCN(C)CC3)cc2)cc(C)c1Cl,-4.7%,-13.0,11.6%,u,-3.7,u
CN(CC(=O)Nc1ccccc1Cl)C(=O)CSc1nc2ccccc2s1,-15.4%,-3.0,u,24.2%,-0.7,6.1%
O=C(NCCCN1CCCC1=O)Nc1ccccc1F,x,36.6*,11.3%,42.0%,19.4*,x
COc1ccc(C(=O)C[n+]2ccc3c(c2)nnn3-c2ccccc2)cc1,24.9%,-6.1,272.0%,u,3.2,u
COC(=O)c1ccccc1NC(=O)CN1C(=O)C2CCCN2c2ncc(Cl)cc21 (stereo not given),x,7.5,-15.1%,2.94µM*,-1.5,x
Cn1c(-c2ccccc2)cnc1SCC(=O)N1CCCc2ccccc21,7.0%,10.2,-26.3%,24.1%,5.0,1.5%
O=[n+]1cc(-c2ccccc2)n([O-])c2c1CCCCC2,10.9%,-5.5,14.7µM*,24.2%,15.6*,2.0%
CN(C)CCNc1cnn(-c2ccccc2)c(=O)c1Cl,x,55.1,38.9%,14.7%,17.0*,x
COc1ccc(S(=O)(=O)N2c3ccccc3OCC2C)cc1 (stereo not given),u,4.3,u,u,-10.3,-19.0%[46.1 µM]
O=C(COC(=O)C1CC1)Nc1ccc(OC(F)F)cc1,6.8%,24.1*,59.2%,x,25.8*,-0.8%
